Reference: PubChem BioAssay AID1259240 (Keith Lab, Institute of Cancer Science, University of …, 2017)
Values without a mark were called inactive. Calls of active or inactive are those of the source. No stated cut-off is given here; in the data, active means fold change mostly below about -2 (no sharp cut-off); inactive means mostly above about -1.8.

test: modulation of TERT promoter-driven luciferase – cell-based, luciferase reporter, human, primary screen (AID 1259240); settings: A2780 TERT promoter luciferase reporter, 16 h; at 20 µM, fold versus average of vehicle-only wells

Structure (SMILES) | fold change | outcome
CN(C1=NS(=O)(=O)c2cc([N+](=O)[O-])ccc21)c1ccccc1 | -2.35 (active) | –
O=C(O)CSc1nc(-c2cccs2)cc(C(F)(F)F)n1 | -1.48 | –
COc1ccc(Cl)cc1S(=O)(=O)n1ccnc1C(C)C | -4.76 (active) | –
Cc1cc(C)n(-c2nc3ccccc3n3nnnc23)n1 | 1.46 | –
CCOC(=O)C1=C(CS(=O)(=O)c2ccc(C)c(C)c2)NC(=O)NC1c1ccc(O)c(OC)c1 (stereo not given) | 1.22 | –
O=C(Nc1ccc2snnc2c1)Nc1ccccc1Cl | -1.86 | –
CCCCN1C(=O)/C(=C2\SC(N3CCCCC3)=NC2=O)c2ccccc21 | -8.65 (active) | –
O=C1c2cccnc2C(=O)N1CNc1ccccn1 | -1.26 | –
O=C(NCc1ccc(Cl)cc1)Nc1ccc2snnc2c1 | -1.36 | –
COc1cc2cc(=O)[nH]c(C)c2cc1OC | 1.08 | –
CCc1c(C)sc(NC(=O)c2cc(C)no2)c1C#N | 1.32 | –
CCOC(=O)N1CCN(c2c(NCCCOC)c(=O)c2=O)CC1 | 1.11 | –
Fc1ccc(OCc2nc(-c3ccc(-n4cccc4)cc3)no2)cc1 | -1.22 | –
CC1CCN(S(=O)(=O)c2ccc3c(c2)N(CC(=O)N2CCOCC2)C(=O)CO3)CC1 | 1.44 | –
Cn1c(SCC(=O)Nc2ccc(F)cc2)nnc1-c1c[nH]c2ccccc12 | – | inactive
CCCCN1C(=O)/C(=c2\sc3nc(-c4cc(OC)c(OC)c(OC)c4)nn3c2=O)c2ccccc21 | -1.17 | –
Cc1nc(SCc2cccc(C(F)(F)F)c2)c2c(=O)n(C)c(=O)n(C)c2n1 | 1.26 | –
O=C(O)c1cc(S(=O)(=O)O)cc(Nc2c3ccccc3nc3ccccc23)c1O | -1.04 | –
Cc1sc(-c2c(C#N)c(N)nc3c2CCCC3)cc1Br | -4.77 (active) | –
CCC1(C)Cc2ccccc2-c2nc(NCCO)n(-c3ccccc3)c(=O)c21 (stereo not given) | -1.48 | –

Structure (SMILES) | fold change | outcome
CCOC(=O)C1=C(CS(=O)(=O)c2ccc(F)c(C)c2)NC(=O)NC1c1ccccc1 (stereo not given) | 1.21 | –
c1ccc2c(c1)CCN2c1nnc(Cc2ccncc2)c2ccccc12 | -1.29 | –
Cc1nc2cc(-c3ccccc3)nn2c(C)c1CCC(=O)NC(C)c1ccc2c(c1)OCCO2 (stereo not given) | -3.95 (active) | –
CCN1C(=O)N/C(=C/c2cn(CC(=O)Nc3ccc(Cl)cc3)c3ccccc23)C1=O | -1.87 | –
Cc1ccc(Nc2nc3ccccc3n3cnnc23)cc1 | 1.11 | –
CCOC(=O)N1CCN(c2nc3ccccc3n3cnnc23)CC1 | 1.59 | –
CCOc1ccc(Oc2nc(NC(C)(C)C)nc(N3CCOCC3)n2)nn1 | 1.49 | –
C=CCn1c(SCC(=O)N2CCCCC2)nc2sc3c(c2c1=O)CCC3 | -1.53 | –
O=c1/c(=C/c2cn(-c3ccccc3)nc2-c2ccccc2)sc2nc(-c3ccco3)nn12 | 1.18 | –
CCOC(=O)C1CCCN(c2c(NC3CCN(C(=O)OCC)CC3)c(=O)c2=O)C1 (stereo not given) | 1.19 | –
Fc1ccc(-c2nnc3ccc(NCCN4CCOCC4)nn23)cc1 | -1.13 | –
CCOC(=O)C1CCN(c2c(NCCN(C)C)c(=O)c2=O)CC1 | 1.32 | –
COc1cc(Cl)cc(OC)c1NC(=O)Nc1ccc2snnc2c1 | -1.47 | –
CCOC(=O)N1CCC(Nc2c(N3CCOCC3)c(=O)c2=O)CC1 | -1.09 | –
Cc1nnc(SCc2nc(-c3ccc(Cl)cc3)no2)n1-c1ccccc1 | -1.9 | –
COc1ccc(C2C=C(c3cccnc3)Nc3nc4ccccc4n32)cc1 (stereo not given) | – | inactive
Cc1cc(C)nc(SCC(=O)Nc2ccc(S(=O)(=O)Nc3onc(C)c3C)cc2)n1 | 1.02 | –
CN(C)c1ccc(/C=C2/SC(=S)NC2=O)cc1 | -4.47 (active) | –
O=C(CN1C(=O)COc2ccc(S(=O)(=O)N3CCCCCC3)cc21)N1CCC2(CC1)OCCO2 | -1.25 | –
CC1CC(C)CN(C(=O)Cn2c(=O)oc3cc(S(=O)(=O)NC4CCCC4)ccc32)C1 (stereo not given) | 1.02 | –
